{
  "source": "PubChem BioAssay (NCATS)",
  "note": "Records with an inconclusive call do not appear. Where a call stands in place of a potency, no number is given. Activity calls are given as the source filed them. Calls follow the shape of the dose curve; as a rule, active = well fitted cell-killing curve with a large enough effect; inconclusive = small, poorly fitted or top-dose-only effect; inactive = no such curve, though single readings can be large or run the other way. Potency is read from the fitted curve at half-maximal effect.",
  "data": [
    {"assay": "qHTS of pediatric cancer cell lines to identify multiple opportunities for drug repurposing: Primary screen for NB1643 cells (AID 1347099); also: nearly all actives have a fitted effect of over 50% in size", "details": "NB1643 neuroblastoma viability, CellTiter-Glo luminescence, 48 h; series mostly up to 46 µM", "source_text": "Drug repurposing or repositioning has been offered as a strategy for drug development in oncology programs. This approach has special potential for childhood cancers and other rare or orphan diseases, where the expected return on new drug development has been a disincentive to pharmaceuticals. […] In this project we exploit the poly-pharmacology of drugs to discover new indications via phenotypic screening of a panel of 19 well-characterized cell lines derived from solid tumors seen in children and adolescents. The goal is to identify approved drugs with previously unrecognized anticancer properties that has the potential to reveal new mechanisms and biological processes involved in carcinogenesis or drug resistance. We employed a titration-based paradigm (quantitative high-throughput screening or qHTS), where all compounds were tested at multiple concentrations for their effect on cell viability. Concentration-response curves (CRCs) were derived directly from the primary screen, and both potency and efficacy values were used to identify compounds with robust bioactivity profiles. We screened the NIH Chemical Genomics Center (NCGC) Pharmaceutical Collection (NPC) and Mechanism Interrogation Plate (MIPE) small molecule collections of approved and investigational compounds against these cell lines; and measured metabolically active cells after 48 hours of compound treatment as a proxy for cell viability. […] Assay Submitter: Nathalia J. Martinez, National Center for Advancing Translational Sciences, National Institutes of Health, Rockville, MD, USA; email: natalia.martinez@nih.gov Shen, M et al. Quantitative high-throughput phenotypic screening of pediatric cancer cell lines identifies multiple opportunities for drug repurposing. Oncotarget 2017 Dec 19;9(4):4758-4772. PMID 29435139.\nThe cells were obtained from University of North Carolina (UNC), Pediatric Preclinical Testing Program (PPT), and Coriell Institute (CI). qHTS cell viability assay: Cells were assayed in growth media at a density of 500-1,000 cells/well. Five microliters of cells were dispensed into 1,536-well, white, solid-bottom, TC-treated plates (Greiner Bio One) using a multidrop dispenser and incubated at 37 degrees C, 5% CO2, under a humidified atmosphere for 5 hours. Twenty-three nanoliters of compounds and controls (neutral control DMSO or positive control bortezomib at final concentration of 2.3 µM) were subsequently transferred by Kalypsys pintool. For primary screens, the MIPE collection was tested at 11-point dilutions (final concentrations range from 0.78 nM to 46 µM) and the NPC collection at 8-point dilutions (final concentrations range from 0.59 nM to 46 µM). Compounds tested in follow-up screens were assayed at 11-point dilutions. Cells were incubated for 48 hours, followed by addition of 3 µL of CellTiter-Glo (Promega). After a 15 min incubation at room temperature, samples were analyzed for luminescence intensity using a ViewLux High-throughput CCD imager equipped with clear filters.", "values": [
      {"smiles": "CCN(CC)CCOCCOC(=O)C1(c2ccccc2)CCCC1", "Potency": "inactive"},
      {"smiles": "CCN(CC)CC(=O)Nc1c(C)cccc1C", "Potency": "inactive"},
      {"smiles": "C[n+]1cc2c3c(ccc2c2ccc4cc5c(cc4c21)OCO5)OCO3", "Potency": "1.16 µM (active)"},
      {"smiles": "CCn1cc(C(=O)O)c(=O)c2cc3c(cc21)OCO3", "Potency": "inactive"},
      {"smiles": "CCN(Cc1ccncc1)C(=O)C(CO)c1ccccc1", "note": "(stereo not given)", "Potency": "inactive"},
      {"smiles": "CC(=O)[C@@]1(O)CC[C@H]2[C@@H]3CCC4=CC(=O)CC[C@]4(C)[C@H]3CC[C@@]21C", "Potency": "inactive"},
      {"smiles": "CCN(CC)CCNC(=O)c1cc(S(C)(=O)=O)ccc1OC", "Potency": "inactive"},
      {"smiles": "CCNC(=O)N1CCN(CCCC(c2ccc(F)cc2)c2ccc(F)cc2)CC1", "Potency": "inactive"},
      {"smiles": "CCOC(=O)C1=C(C)NC(C)=C(C(=O)OC)C1c1cccc(Cl)c1Cl", "note": "(stereo not given)", "Potency": "inactive"},
      {"smiles": "OCCN1CCN(CCCN2c3ccccc3C=Cc3ccccc32)CC1", "Potency": "inactive"},
      {"smiles": "COc1cc(C(=O)OCCCN2CCCN(CCCOC(=O)c3cc(OC)c(OC)c(OC)c3)CC2)cc(OC)c1OC", "Potency": "inactive"},
      {"smiles": "COC(=O)C1=C(C)NC(C)=C(C(=O)OCCN(C)Cc2ccccc2)C1c1cccc([N+](=O)[O-])c1", "note": "(stereo not given)", "Potency": "21.1 µM (active)"},
      {"smiles": "COC(=O)[C@H]1[C@H]2C[C@@H]3c4[nH]c5cc(OC)ccc5c4CCN3C[C@H]2C[C@@H](OC(=O)c2cc(OC)c(OC)c(OC)c2)[C@@H]1OC", "Potency": "inactive"},
      {"smiles": "O=C(CCCN1CCC(O)(c2cccc(C(F)(F)F)c2)CC1)c1ccc(F)cc1", "Potency": "inactive"},
      {"smiles": "CN1CCN(CC(=O)N2c3ccccc3C(=O)Nc3cccnc32)CC1", "activity change, negative = cytotoxic": "9.59% [at 4.84 µM] (inactive)"},
      {"smiles": "C(=C\\c1ccccc1)/CN1CCN(C(c2ccccc2)c2ccccc2)CC1", "Potency": "inactive"},
      {"smiles": "NC(=O)c1ncn([C@@H]2O[C@H](CO)[C@@H](O)[C@H]2O)c1O", "Potency": "inactive"},
      {"smiles": "CC(=O)Oc1cc(C(C)C)c(OCCN(C)C)cc1C", "Potency": "inactive"},
      {"smiles": "CCCN1C[C@H](CSC)C[C@@H]2c3cccc4[nH]cc(c34)C[C@H]21", "Potency": "inactive"},
      {"smiles": "CCCNC(C)C(=O)Nc1ccccc1C", "note": "(stereo not given)", "Potency": "inactive"},
      {"smiles": "CN(C)C(=O)Oc1ccc[n+](C)c1", "Potency": "inactive"},
      {"smiles": "Nc1c2c(nc3ccccc13)CCCC2O", "note": "(stereo not given)", "Potency": "inactive"},
      {"smiles": "C[C@]12CCC(=O)C=C1CC[C@@H]1[C@@H]2CC[C@@]2(C)[C@H]1CC[C@]2(O)C(=O)CO", "Potency": "inactive"},
      {"smiles": "C#CCN(C)CCCOc1ccc(Cl)cc1Cl", "Potency": "inactive"},
      {"smiles": "NC1=NCC2c3ccccc3Cc3ccccc3N12", "note": "(stereo not given)", "Potency": "inactive"},
      {"smiles": "COc1cc(Cc2cnc(N)nc2N)cc(OC)c1OC", "Potency": "inactive"},
      {"smiles": "OC(CCN1CCCCC1)(c1ccccc1)C1CCCCC1", "note": "(stereo not given)", "Potency": "inactive"},
      {"smiles": "O=C(O)CN(CCN(CC(=O)O)CC(=O)O)CCN(CC(=O)O)CC(=O)O", "Potency": "inactive"},
      {"smiles": "CCn1ccnc1CC1COc2ccccc2O1", "note": "(stereo not given)", "Potency": "inactive"},
      {"smiles": "C[N+](C)(C)CCOC(=O)CCC(=O)OCC[N+](C)(C)C", "Potency": "inactive"},
      {"smiles": "Cc1nnc(SCC2=C(C(=O)O)N3C(=O)[C@@H](NC(=O)Cn4cnnn4)[C@H]3SC2)s1", "Potency": "inactive"},
      {"smiles": "O=c1[nH]c(=O)n([C@H]2C[C@H](O)[C@@H](CO)O2)cc1Br", "Potency": "inactive"},
      {"smiles": "CCO/C([O-])=N/c1c[n+](N2CCOCC2)no1", "Potency": "inactive"},
      {"smiles": "CCCCNC(=O)NS(=O)(=O)c1ccc(C)cc1", "Potency": "inactive"},
      {"smiles": "CC(=O)Nc1nnc(S(N)(=O)=O)s1", "Potency": "inactive"},
      {"smiles": "C[N+](C)(C)CCCCCCCCCC[N+](C)(C)C", "Potency": "inactive"},
      {"smiles": "CC[N+](C)(C)c1cccc(O)c1", "Potency": "inactive"},
      {"smiles": "Cc1nc2c([nH]1)c(=O)n(C)c(=O)n2Cc1ccco1", "Potency": "inactive"},
      {"smiles": "Fc1ccc(C(c2ccc(F)cc2)N2CCN(C/C=C/c3ccccc3)CC2)cc1", "Potency": "inactive"},
      {"smiles": "CNCCCN1c2ccccc2CCc2ccccc21", "Potency": "inactive"}
    ]}
  ]
}
